From PubChem BioAssay
Calls of active or inactive are those of the source.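 The calls were made as follows, unless noted: active = growth inhibition above 50% at the single 2 µM test dose, taken to imply half-maximal potency below 2 µM; inactive = the rest.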

assay: antimalarial activity against Dd2 strain (AID 2302);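 also: 0% = DMSO untreated growth and 100% = chloroquine plus artemisinin killed control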; settings: P. falciparum Dd2 in RBCs, LDH growth readout, 72 h; at 2 µM; active compounds read high

Which growth inhibition does the source give for `COc1ccc(C2C(C(=O)Nc3ccc(C)cc3Br)c3ccccc3C(=O)N2C)cc1` (stereo not given) here?
Its growth inhibition is 2% (inactive).

For `COc1ccc(CCN(C)CCCCc2ccc(NC(=O)c3cccc4c(=O)c5cc(F)ccc5sc34)cc2)cc1OC`, which growth inhibition is on record?
The growth inhibition was 49% (inactive).

Which growth inhibition does the source give for `CS(=O)(=O)Nc1ccc(-c2ccc3ccnc(N)c3c2)cc1` here?
The growth inhibition was 75% (active).

With `Cc1c(NC(=O)COc2ccc(Cl)cc2C(=O)c2cc(F)cc(C(F)(F)F)c2)ccc2ncsc12` as the molecule, how does the growth inhibition read?
Its growth inhibition is 18% (inactive).

For `COc1c(Br)cc(Br)cc1-c1ccc(CN2CC3CCC2CC3)[nH]1`, which growth inhibition is on record?
Its growth inhibition is 100% (active).

With `O=C(/C=C/c1ccc(Cl)c(Cl)c1)NCCCCCCN1CCCN(C(=O)Nc2cccc(Cl)c2)CC1` as the molecule, how does the growth inhibition read?
Its growth inhibition is 2% (inactive).

With `Cc1cc2ccc(/C=C/C(=O)NC3CCC(CCN4CCc5ccc(C#N)cc5CC4)CC3)cc2[nH]1` (stereo not given) as the molecule, how does the growth inhibition read?
The growth inhibition was 56% (active).

For `CC(C)(C)c1ccc(C(=O)NC2CCC(CCN3CCc4ccc(S(C)(=O)=O)cc4CC3)CC2)cc1C(F)(F)F` (stereo not given), which growth inhibition is on record?
The growth inhibition was 11% (inactive).

With `CCN(CC)CCN(Cc1ccc(-c2ccc(C(F)(F)F)cc2)cc1)C(=O)Cn1c(CCc2c(F)cc(F)cc2F)nc(=O)c2ccccc21` as the molecule, how does the growth inhibition read?
The growth inhibition was 26% (inactive).

With `CC(C)(C)c1ccc(CN2CCC(NC(=O)c3ccc(-c4ccccc4F)s3)CC2)cc1` as the molecule, how does the growth inhibition read?
Its growth inhibition is 37% (inactive).

Which growth inhibition does the source give for `C1=CN(Cc2ccccc2)C=CC1=C1C=Nc2ccccc21` here?
Its growth inhibition is 69% (active).

With `CCOc1ccc(C(=O)Nc2ccc(-c3nc4ccccc4[nH]3)cc2)cc1[N+](=O)[O-]` as the molecule, how does the growth inhibition read?
Its growth inhibition is 70% (active).

Which growth inhibition does the source give for `CCCC(C)Nc1nc(C)cc(N[C@@H](Cc2ccccc2)C(=O)Nc2ccc(OC)cc2)n1` (stereo not given in full) here?
Its growth inhibition is 72% (active).

Which growth inhibition does the source give for `Cc1nc(N)nc(N)c1-c1ccc(Br)c([N+](=O)[O-])c1` here?
The growth inhibition was 2% (inactive).

With `Cc1cc(NN=Cc2cccc([N+](=O)[O-])c2)c2cc(F)ccc2n1` as the molecule, how does the growth inhibition read?
Its growth inhibition is 99% (active).

Which growth inhibition does the source give for `CCCCCC(=O)NCC(NCCCNc1cc(=O)c2ccccc2[nH]1)c1cc(Br)cc(Br)c1` (stereo not given) here?
The growth inhibition was 66% (active).

For `CCC(=O)c1c(C)n(-c2ncnc3c2nc(C)n3-c2ccc(C)cc2C)c2ccccc12`, which growth inhibition is on record?
Its growth inhibition is 78% (active).

With `Cc1ccccc1NC1=NC(=S)N(c2cccc(C(F)(F)F)c2)C12CCC(C(C)(C)C)CC2` (stereo not given) as the molecule, how does the growth inhibition read?
Its growth inhibition is 25% (inactive).

With `C=CCc1cc(Cc2cnc(N)nc2N)cc(CCC)c1O` as the molecule, how does the growth inhibition read?
The growth inhibition was 2% (inactive).

For `CCNc1cc(C)nc(Nc2ccc(F)cc2)n1`, which growth inhibition is on record?
Its growth inhibition is 57% (active).

Which growth inhibition does the source give for `Cc1ccc2c(Cl)c(C(=O)N3CCCc4ccccc43)sc2c1` here?
Its growth inhibition is 15% (inactive).

Which growth inhibition does the source give for `COc1ccc(CNCc2cccc(-c3csc(-c4nc5ccccc5[nH]4)c3)c2)cc1` here?
The growth inhibition was 22% (inactive).

For `CC(C)(C)c1ccc(OCCCON2C(N)=NC(N)=NC2(C)C)c(C(C)(C)C)c1`, which growth inhibition is on record?
Its growth inhibition is 97% (active).

With `CC(=O)Nc1nc(C(=O)Nc2cccc(-c3ccc4c(cnn4CC4CC4)c3)c2)cs1` as the molecule, how does the growth inhibition read?
The growth inhibition was 67% (active).

With `CN(Cc1ccc(NC(=O)CCC2CCN(C(=O)/C=C/c3ccc(Cl)c(Cl)c3)CC2)cc1)C1CCOCC1` as the molecule, how does the growth inhibition read?
Its growth inhibition is 2% (inactive).

Which growth inhibition does the source give for `O=C(NCc1cccs1)[C@H](Cc1ccccc1)Nc1ccnc(NCC2CCCCC2)n1` here?
The growth inhibition was 67% (active).

Which growth inhibition does the source give for `Cc1cc(N[C@@H](CC(C)C)C(=O)NCCOc2ccccc2)nc(NCCc2ccc(F)cc2)n1` here?
The growth inhibition was 54% (active).

With `Cc1cccc(OCC2CCN(c3ncc(C(=O)NC4CC4)cc3Cl)CC2)c1` as the molecule, how does the growth inhibition read?
Its growth inhibition is 78% (active).

Which growth inhibition does the source give for `O=c1cc(NCCCNCc2cc(Cl)cc(Cl)c2OCc2ccc(Cl)cc2)[nH]c2ccccc12` here?
Its growth inhibition is 53% (active).

Which growth inhibition does the source give for `CC(C)N(CC(=O)c1ccc(O)c(C(=O)O)c1)Cc1ccccc1` here?
The growth inhibition was 26% (inactive).

For `Cc1ccc(NC(=O)Nc2ccc(Cn3ncc(N4CCCNCC4)c(Cl)c3=O)cc2)cc1`, which growth inhibition is on record?
Its growth inhibition is 13% (inactive).

For `Oc1ccc2ccccc2c1CNCC1CCCCC1`, which growth inhibition is on record?
The growth inhibition was 93% (active).

Which growth inhibition does the source give for `Cc1cc(CN2CC[C@H](NC(=O)c3ccc(Cl)c(Cl)c3)C2)ccc1OCCN1CCCC1` here?
Its growth inhibition is 92% (active).

For `CCN(CCN(C)C)Cc1ccc(-c2ccc(NS(=O)(=O)c3cccc(Cl)c3)cc2)cc1`, which growth inhibition is on record?
The growth inhibition was 40% (inactive).

Which growth inhibition does the source give for `CCOC(=O)[C@H](Cc1cc([N+](=O)[O-])c(Oc2ccc(OC)c(Cc3ccc(OC)c(C(C)C)c3)c2)c([N+](=O)[O-])c1)NC(=O)C(F)(F)F` here?
Its growth inhibition is -3% (inactive).

With `Cc1[nH]c2ccccc2c(=O)c1-c1ccc(Cl)cc1` as the molecule, how does the growth inhibition read?
The growth inhibition was 91% (active).

Which growth inhibition does the source give for `c1ccc(CN2CCC(NCc3ccccc3-c3ccc(CNCc4ccc5c(c4)OCO5)cc3)CC2)cc1` here?
Its growth inhibition is 49% (inactive).

For `COc1ccc(-n2nc(C(=O)NCCC3=CCCCC3)c3ccccc3c2=O)cc1`, which growth inhibition is on record?
The growth inhibition was 59% (active).

With `Nc1nc(N)c2c(Oc3cccc4ccccc34)cccc2n1` as the molecule, how does the growth inhibition read?
The growth inhibition was 10% (inactive).

Which growth inhibition does the source give for `Cc1cc(N(C)C)nc(Nc2ccc(NC(=O)Nc3ccccc3)cc2)n1` here?
Its growth inhibition is 100% (active).

assay: human hepatoma cell viability loss – ATP luminescence, cytotoxicity control for P. falciparum antimalarial project, primary screen (AID 2303;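 active = inhibition above 50%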;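 also: 0% = DMSO wells and 100% = digitonin-killed cells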); settings: HepG2 viability, 24-48 h, at 10 µM, active compounds read high

With `COc1ccc(C2C(C(=O)Nc3ccc(C)cc3Br)c3ccccc3C(=O)N2C)cc1` (stereo not given) as the molecule, how does the inhibition read?
Its inhibition is 4% (inactive).

With `COc1ccc(CCN(C)CCCCc2ccc(NC(=O)c3cccc4c(=O)c5cc(F)ccc5sc34)cc2)cc1OC` as the molecule, how does the inhibition read?
The inhibition was 98% (active).

For `CS(=O)(=O)Nc1ccc(-c2ccc3ccnc(N)c3c2)cc1`, which inhibition is on record?
Its inhibition is 31% (inactive).

Which inhibition does the source give for `Cc1c(NC(=O)COc2ccc(Cl)cc2C(=O)c2cc(F)cc(C(F)(F)F)c2)ccc2ncsc12` here?
The inhibition was -2% (inactive).

For `COc1c(Br)cc(Br)cc1-c1ccc(CN2CC3CCC2CC3)[nH]1`, which inhibition is on record?
Its inhibition is 91% (active).

With `O=C(/C=C/c1ccc(Cl)c(Cl)c1)NCCCCCCN1CCCN(C(=O)Nc2cccc(Cl)c2)CC1` as the molecule, how does the inhibition read?
The inhibition was 26% (inactive).

For `Cc1cc2ccc(/C=C/C(=O)NC3CCC(CCN4CCc5ccc(C#N)cc5CC4)CC3)cc2[nH]1` (stereo not given), which inhibition is on record?
The inhibition was 19% (inactive).

With `CC(C)(C)c1ccc(C(=O)NC2CCC(CCN3CCc4ccc(S(C)(=O)=O)cc4CC3)CC2)cc1C(F)(F)F` (stereo not given) as the molecule, how does the inhibition read?
The inhibition was 54% (active).

For `CCN(CC)CCN(Cc1ccc(-c2ccc(C(F)(F)F)cc2)cc1)C(=O)Cn1c(CCc2c(F)cc(F)cc2F)nc(=O)c2ccccc21`, which inhibition is on record?
Its inhibition is 39% (inactive).

For `CC(C)(C)c1ccc(CN2CCC(NC(=O)c3ccc(-c4ccccc4F)s3)CC2)cc1`, which inhibition is on record?
Its inhibition is 36% (inactive).

Which inhibition does the source give for `C1=CN(Cc2ccccc2)C=CC1=C1C=Nc2ccccc21` here?
The inhibition was 8% (inactive).

With `CCOc1ccc(C(=O)Nc2ccc(-c3nc4ccccc4[nH]3)cc2)cc1[N+](=O)[O-]` as the molecule, how does the inhibition read?
The inhibition was 22% (inactive).

With `CCCC(C)Nc1nc(C)cc(N[C@@H](Cc2ccccc2)C(=O)Nc2ccc(OC)cc2)n1` (stereo not given in full) as the molecule, how does the inhibition read?
Its inhibition is 24% (inactive).

For `Cc1nc(N)nc(N)c1-c1ccc(Br)c([N+](=O)[O-])c1`, which inhibition is on record?
The inhibition was 64% (active).

With `Cc1cc(NN=Cc2cccc([N+](=O)[O-])c2)c2cc(F)ccc2n1` as the molecule, how does the inhibition read?
Its inhibition is 3% (inactive).

For `CCCCCC(=O)NCC(NCCCNc1cc(=O)c2ccccc2[nH]1)c1cc(Br)cc(Br)c1` (stereo not given), which inhibition is on record?
The inhibition was -1% (inactive).

With `CCC(=O)c1c(C)n(-c2ncnc3c2nc(C)n3-c2ccc(C)cc2C)c2ccccc12` as the molecule, how does the inhibition read?
The inhibition was -16% (inactive).

Which inhibition does the source give for `Cc1ccccc1NC1=NC(=S)N(c2cccc(C(F)(F)F)c2)C12CCC(C(C)(C)C)CC2` (stereo not given) here?
Its inhibition is 9% (inactive).

Which inhibition does the source give for `C=CCc1cc(Cc2cnc(N)nc2N)cc(CCC)c1O` here?
Its inhibition is 54% (active).

Which inhibition does the source give for `CCNc1cc(C)nc(Nc2ccc(F)cc2)n1` here?
The inhibition was 1% (inactive).

Which inhibition does the source give for `Cc1ccc2c(Cl)c(C(=O)N3CCCc4ccccc43)sc2c1` here?
The inhibition was 4% (inactive).

Which inhibition does the source give for `COc1ccc(CNCc2cccc(-c3csc(-c4nc5ccccc5[nH]4)c3)c2)cc1` here?
Its inhibition is 17% (inactive).

For `CC(C)(C)c1ccc(OCCCON2C(N)=NC(N)=NC2(C)C)c(C(C)(C)C)c1`, which inhibition is on record?
The inhibition was 64% (active).

For `CC(=O)Nc1nc(C(=O)Nc2cccc(-c3ccc4c(cnn4CC4CC4)c3)c2)cs1`, which inhibition is on record?
Its inhibition is 16% (inactive).

Which inhibition does the source give for `CN(Cc1ccc(NC(=O)CCC2CCN(C(=O)/C=C/c3ccc(Cl)c(Cl)c3)CC2)cc1)C1CCOCC1` here?
The inhibition was 10% (inactive).

Which inhibition does the source give for `O=C(NCc1cccs1)[C@H](Cc1ccccc1)Nc1ccnc(NCC2CCCCC2)n1` here?
The inhibition was 5% (inactive).

Which inhibition does the source give for `Cc1cc(N[C@@H](CC(C)C)C(=O)NCCOc2ccccc2)nc(NCCc2ccc(F)cc2)n1` here?
The inhibition was 25% (inactive).

With `Cc1cccc(OCC2CCN(c3ncc(C(=O)NC4CC4)cc3Cl)CC2)c1` as the molecule, how does the inhibition read?
The inhibition was -4% (inactive).

With `O=c1cc(NCCCNCc2cc(Cl)cc(Cl)c2OCc2ccc(Cl)cc2)[nH]c2ccccc12` as the molecule, how does the inhibition read?
The inhibition was 6% (inactive).

With `CC(C)N(CC(=O)c1ccc(O)c(C(=O)O)c1)Cc1ccccc1` as the molecule, how does the inhibition read?
The inhibition was -7% (inactive).

With `Cc1ccc(NC(=O)Nc2ccc(Cn3ncc(N4CCCNCC4)c(Cl)c3=O)cc2)cc1` as the molecule, how does the inhibition read?
Its inhibition is 35% (inactive).

For `Oc1ccc2ccccc2c1CNCC1CCCCC1`, which inhibition is on record?
The inhibition was -12% (inactive).

Which inhibition does the source give for `Cc1cc(CN2CC[C@H](NC(=O)c3ccc(Cl)c(Cl)c3)C2)ccc1OCCN1CCCC1` here?
The inhibition was 56% (active).

With `CCN(CCN(C)C)Cc1ccc(-c2ccc(NS(=O)(=O)c3cccc(Cl)c3)cc2)cc1` as the molecule, how does the inhibition read?
Its inhibition is 43% (inactive).

For `CCOC(=O)[C@H](Cc1cc([N+](=O)[O-])c(Oc2ccc(OC)c(Cc3ccc(OC)c(C(C)C)c3)c2)c([N+](=O)[O-])c1)NC(=O)C(F)(F)F`, which inhibition is on record?
Its inhibition is 5% (inactive).

With `Cc1[nH]c2ccccc2c(=O)c1-c1ccc(Cl)cc1` as the molecule, how does the inhibition read?
The inhibition was -1% (inactive).

With `c1ccc(CN2CCC(NCc3ccccc3-c3ccc(CNCc4ccc5c(c4)OCO5)cc3)CC2)cc1` as the molecule, how does the inhibition read?
The inhibition was 26% (inactive).

For `COc1ccc(-n2nc(C(=O)NCCC3=CCCCC3)c3ccccc3c2=O)cc1`, which inhibition is on record?
The inhibition was 0% (inactive).

For `Nc1nc(N)c2c(Oc3cccc4ccccc34)cccc2n1`, which inhibition is on record?
Its inhibition is 42% (inactive).

With `Cc1cc(N(C)C)nc(Nc2ccc(NC(=O)Nc3ccccc3)cc2)n1` as the molecule, how does the inhibition read?
Its inhibition is 10% (inactive).
